These results are taken from article PMC7862700, “An all-to-all approach to the identification of sequence-specific readers for epigenetic DNA modifications on cytosine”.

Experiment in all cases: DAPPL (digital affinity profiling via proximity ligation, sequencing); 10 mM Tris-HCl pH 7.5, 50 mM NaCl, 1 mM DTT, 4% glycerol, room temperature, 30 min; GST-TFs on glutathione beads, 16-mer random dsDNA library, 0.1% formaldehyde crosslink after washing; high values mean tight binding
The target in one test is T1, FEV (Homo sapiens, UniProt Q99581 1-238).
T1 sequence: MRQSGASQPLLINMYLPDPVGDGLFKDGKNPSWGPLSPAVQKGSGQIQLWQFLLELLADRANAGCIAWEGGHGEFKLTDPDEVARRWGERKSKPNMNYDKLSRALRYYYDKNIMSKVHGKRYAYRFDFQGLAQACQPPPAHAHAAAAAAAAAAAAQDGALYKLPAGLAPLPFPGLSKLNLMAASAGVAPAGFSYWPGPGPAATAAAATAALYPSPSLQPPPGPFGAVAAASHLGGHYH
To be noted: protein: recombinant; tags: N-terminal GST; dsDNA, one strand shown. The procedure, abridged:
(§1)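 Pools were built from human transcription factors expressed in yeast as GST fusions, captured on glutathione beads and DNA-barcoded, along with a tag-only sample. Incubation with 200 nmole of a 16-mer random double-stranded DNA library lasted 30 min at room temperature in Tris/NaCl/DTT/glycerol buffer, and was followed by washing, 0.1% formaldehyde crosslinking, proximity ligation, PCR amplification and Illumina NextSeq500 sequencing. Binding signal is the quotient of each hexamer's read frequency for a factor and its frequency for the tag-only sample.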

The target in another test is ETV5 (Homo sapiens, UniProt P41161 1-510). To be noted: protein: recombinant; tags: N-terminal GST; dsDNA, one strand shown. The method in brief: as §1
Chain of ETV5 (P41161 whole entry): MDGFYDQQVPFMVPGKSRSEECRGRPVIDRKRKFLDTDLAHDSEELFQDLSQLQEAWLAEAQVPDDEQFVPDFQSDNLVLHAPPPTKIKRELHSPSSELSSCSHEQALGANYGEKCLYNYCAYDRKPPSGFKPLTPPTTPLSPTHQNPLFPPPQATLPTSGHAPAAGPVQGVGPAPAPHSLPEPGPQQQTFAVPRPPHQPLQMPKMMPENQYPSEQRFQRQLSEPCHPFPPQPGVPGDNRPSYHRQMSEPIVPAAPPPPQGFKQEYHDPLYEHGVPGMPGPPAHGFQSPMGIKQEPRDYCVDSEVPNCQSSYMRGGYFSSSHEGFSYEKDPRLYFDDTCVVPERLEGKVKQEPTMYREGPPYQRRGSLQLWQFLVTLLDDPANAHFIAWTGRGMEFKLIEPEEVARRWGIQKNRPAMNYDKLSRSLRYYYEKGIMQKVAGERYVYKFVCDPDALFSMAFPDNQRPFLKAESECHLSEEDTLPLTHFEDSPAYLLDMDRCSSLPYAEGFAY
A further test addresses HSF1 (Homo sapiens, UniProt Q00613 1-529). To be noted: protein: recombinant; tags: N-terminal GST; chain copies: 3; dsDNA, one strand shown. The method in brief: as §1
Another test concerns the target T2, SPIC (Homo sapiens, UniProt Q8N5J4 1-248).
T2 sequence: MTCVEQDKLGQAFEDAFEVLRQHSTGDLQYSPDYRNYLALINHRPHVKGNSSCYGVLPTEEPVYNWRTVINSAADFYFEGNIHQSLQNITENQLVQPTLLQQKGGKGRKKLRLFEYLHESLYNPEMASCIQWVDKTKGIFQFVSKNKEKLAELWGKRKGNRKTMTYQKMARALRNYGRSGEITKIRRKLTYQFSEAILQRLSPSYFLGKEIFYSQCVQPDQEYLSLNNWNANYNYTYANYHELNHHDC
The settings on record: protein: recombinant; tags: N-terminal GST; dsDNA, one strand shown. The procedure, abridged: as §1

In a further test the target is ELF4 (Homo sapiens, UniProt Q99607 1-663). The settings on record: protein: recombinant; tags: N-terminal GST; dsDNA, one strand shown. The method in brief: as §1
Chain of ELF4 (Q99607 whole entry): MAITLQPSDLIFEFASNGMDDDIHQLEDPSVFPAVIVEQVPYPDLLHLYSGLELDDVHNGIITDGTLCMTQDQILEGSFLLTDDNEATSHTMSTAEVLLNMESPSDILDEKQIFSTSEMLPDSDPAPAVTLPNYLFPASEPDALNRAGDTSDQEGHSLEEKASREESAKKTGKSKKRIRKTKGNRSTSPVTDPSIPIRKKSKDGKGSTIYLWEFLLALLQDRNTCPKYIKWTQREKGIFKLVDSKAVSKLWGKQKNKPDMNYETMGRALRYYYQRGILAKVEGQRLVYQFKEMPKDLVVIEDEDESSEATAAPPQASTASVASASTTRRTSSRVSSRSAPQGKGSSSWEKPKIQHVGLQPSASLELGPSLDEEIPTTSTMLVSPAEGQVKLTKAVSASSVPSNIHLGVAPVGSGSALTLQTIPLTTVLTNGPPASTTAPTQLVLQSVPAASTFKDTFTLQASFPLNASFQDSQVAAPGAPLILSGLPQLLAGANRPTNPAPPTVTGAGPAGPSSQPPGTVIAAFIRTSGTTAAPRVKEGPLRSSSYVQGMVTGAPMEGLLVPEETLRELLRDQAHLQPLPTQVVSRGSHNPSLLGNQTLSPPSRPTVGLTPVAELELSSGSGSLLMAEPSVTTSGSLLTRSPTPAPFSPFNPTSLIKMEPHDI
The target in another test is T3, ELK4 (Homo sapiens, UniProt P28324-2 1-405).
T3 sequence: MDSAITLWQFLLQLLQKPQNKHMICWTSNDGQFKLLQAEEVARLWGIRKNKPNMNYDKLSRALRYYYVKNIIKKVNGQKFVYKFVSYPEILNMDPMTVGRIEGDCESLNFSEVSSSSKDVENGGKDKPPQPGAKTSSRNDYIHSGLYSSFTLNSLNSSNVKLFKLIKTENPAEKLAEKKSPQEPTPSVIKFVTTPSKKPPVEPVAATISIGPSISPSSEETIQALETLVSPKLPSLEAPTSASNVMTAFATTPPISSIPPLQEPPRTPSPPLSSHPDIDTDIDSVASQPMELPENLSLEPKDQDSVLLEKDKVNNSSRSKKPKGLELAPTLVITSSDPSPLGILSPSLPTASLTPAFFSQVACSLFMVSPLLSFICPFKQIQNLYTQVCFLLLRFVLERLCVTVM
To be noted: protein: recombinant; tags: N-terminal GST; dsDNA, one strand shown. The procedure, abridged:
as §1

The next test concerns the target T4, ETV2 (Homo sapiens, UniProt O00321 1-342).
T4 sequence: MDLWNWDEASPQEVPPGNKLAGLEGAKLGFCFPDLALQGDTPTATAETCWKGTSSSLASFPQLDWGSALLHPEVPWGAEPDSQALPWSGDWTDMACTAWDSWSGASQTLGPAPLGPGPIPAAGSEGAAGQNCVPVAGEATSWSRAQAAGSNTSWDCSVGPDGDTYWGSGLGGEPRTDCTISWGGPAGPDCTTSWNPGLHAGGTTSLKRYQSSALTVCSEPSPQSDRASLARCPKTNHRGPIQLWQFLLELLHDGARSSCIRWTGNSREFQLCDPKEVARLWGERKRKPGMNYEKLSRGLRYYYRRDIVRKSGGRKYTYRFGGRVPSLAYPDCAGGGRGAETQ
To be noted: protein: recombinant; tags: N-terminal GST; dsDNA, one strand shown. The procedure, abridged: as §1

In the next test the target is T5, ELF3 (Homo sapiens, UniProt P78545 1-371).
T5 sequence: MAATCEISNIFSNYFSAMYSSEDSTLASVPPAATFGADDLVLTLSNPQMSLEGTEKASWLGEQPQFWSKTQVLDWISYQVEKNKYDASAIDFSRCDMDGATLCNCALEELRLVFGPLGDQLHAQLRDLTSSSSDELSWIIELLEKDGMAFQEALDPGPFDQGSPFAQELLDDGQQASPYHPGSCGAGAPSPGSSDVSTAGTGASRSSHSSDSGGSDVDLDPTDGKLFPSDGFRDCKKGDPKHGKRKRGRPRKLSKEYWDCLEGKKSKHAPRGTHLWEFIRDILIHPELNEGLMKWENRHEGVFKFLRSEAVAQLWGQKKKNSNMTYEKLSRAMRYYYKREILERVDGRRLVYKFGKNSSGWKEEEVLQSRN
The settings on record: protein: recombinant; tags: N-terminal GST; dsDNA, one strand shown. The procedure, abridged:
as §1

A further test deals with CRX (Homo sapiens, UniProt O43186 1-299). To be noted: protein: recombinant; tags: N-terminal GST; dsDNA, one strand shown. The procedure, abridged:
as §1

A further test concerns the target ETV1 (Homo sapiens, UniProt P50549 1-477). The settings on record: protein: recombinant; tags: N-terminal GST; dsDNA, one strand shown. The method in brief:
as §1

A further test has as its target T6, ERF (Homo sapiens, UniProt P50548 1-548).
T6 sequence: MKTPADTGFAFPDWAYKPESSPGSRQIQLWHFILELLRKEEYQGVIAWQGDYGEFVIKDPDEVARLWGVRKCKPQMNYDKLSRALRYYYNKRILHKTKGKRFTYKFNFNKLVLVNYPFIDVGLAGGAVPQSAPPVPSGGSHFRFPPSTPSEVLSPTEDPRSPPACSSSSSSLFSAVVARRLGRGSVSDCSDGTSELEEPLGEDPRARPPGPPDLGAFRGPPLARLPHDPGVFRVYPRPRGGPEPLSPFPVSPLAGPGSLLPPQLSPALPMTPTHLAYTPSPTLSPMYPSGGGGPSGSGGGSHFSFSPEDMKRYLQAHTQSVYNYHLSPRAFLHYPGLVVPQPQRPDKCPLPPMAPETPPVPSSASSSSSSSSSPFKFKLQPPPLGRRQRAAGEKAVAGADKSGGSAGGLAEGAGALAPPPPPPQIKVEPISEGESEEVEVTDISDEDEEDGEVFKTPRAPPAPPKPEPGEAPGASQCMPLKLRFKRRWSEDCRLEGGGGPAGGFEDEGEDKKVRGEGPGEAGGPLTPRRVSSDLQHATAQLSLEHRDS
To be noted: protein: recombinant; tags: N-terminal GST; dsDNA, one strand shown. The procedure, abridged: as §1

Another test has as its target T7, ETV3L (Homo sapiens, UniProt Q6ZN32 1-361).
T7 sequence: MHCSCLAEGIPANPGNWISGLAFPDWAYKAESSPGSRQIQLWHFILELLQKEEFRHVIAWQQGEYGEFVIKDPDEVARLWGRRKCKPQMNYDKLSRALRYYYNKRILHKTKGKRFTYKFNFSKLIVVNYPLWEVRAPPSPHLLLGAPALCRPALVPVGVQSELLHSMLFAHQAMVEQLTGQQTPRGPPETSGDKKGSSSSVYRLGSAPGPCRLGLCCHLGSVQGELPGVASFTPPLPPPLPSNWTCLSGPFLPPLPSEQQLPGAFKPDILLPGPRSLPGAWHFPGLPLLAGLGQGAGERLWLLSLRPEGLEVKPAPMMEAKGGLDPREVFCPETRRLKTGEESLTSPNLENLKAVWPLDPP
To be noted: protein: recombinant; tags: N-terminal GST; dsDNA, one strand shown. The procedure, abridged:
as §1

Another test deals with T8, ETS2 (Homo sapiens, UniProt P15036 1-469).
T8 sequence: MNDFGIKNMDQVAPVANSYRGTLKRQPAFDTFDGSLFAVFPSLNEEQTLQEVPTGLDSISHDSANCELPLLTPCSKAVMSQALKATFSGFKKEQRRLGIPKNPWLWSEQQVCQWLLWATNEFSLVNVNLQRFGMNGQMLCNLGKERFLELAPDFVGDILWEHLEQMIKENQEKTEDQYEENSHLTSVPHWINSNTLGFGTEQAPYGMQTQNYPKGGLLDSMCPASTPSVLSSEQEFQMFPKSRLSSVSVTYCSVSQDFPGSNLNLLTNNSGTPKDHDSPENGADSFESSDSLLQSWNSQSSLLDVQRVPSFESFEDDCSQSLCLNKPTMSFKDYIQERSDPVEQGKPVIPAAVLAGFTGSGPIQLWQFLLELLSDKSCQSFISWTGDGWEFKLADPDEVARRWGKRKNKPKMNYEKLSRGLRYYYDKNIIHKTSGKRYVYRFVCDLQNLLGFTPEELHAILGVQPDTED
The settings on record: protein: recombinant; tags: N-terminal GST; dsDNA, one strand shown. The method in brief: as §1

The target in another test is T9, SPDEF (Homo sapiens, UniProt O95238 1-335).
T9 sequence: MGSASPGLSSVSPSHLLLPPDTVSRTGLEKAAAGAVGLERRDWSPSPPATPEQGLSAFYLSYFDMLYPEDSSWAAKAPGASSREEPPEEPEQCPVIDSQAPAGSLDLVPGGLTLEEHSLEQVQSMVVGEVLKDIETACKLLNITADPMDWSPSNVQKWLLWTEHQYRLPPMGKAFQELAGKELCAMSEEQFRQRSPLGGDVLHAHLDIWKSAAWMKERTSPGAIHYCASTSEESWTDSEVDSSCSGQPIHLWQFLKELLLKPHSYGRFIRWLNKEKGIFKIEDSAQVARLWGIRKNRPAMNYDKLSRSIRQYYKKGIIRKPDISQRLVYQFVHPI
To be noted: protein: recombinant; tags: N-terminal GST; dsDNA, one strand shown. The method in brief: as §1

Another test addresses T10, ETV7 (Homo sapiens, UniProt Q9Y603 1-341).
T10 sequence: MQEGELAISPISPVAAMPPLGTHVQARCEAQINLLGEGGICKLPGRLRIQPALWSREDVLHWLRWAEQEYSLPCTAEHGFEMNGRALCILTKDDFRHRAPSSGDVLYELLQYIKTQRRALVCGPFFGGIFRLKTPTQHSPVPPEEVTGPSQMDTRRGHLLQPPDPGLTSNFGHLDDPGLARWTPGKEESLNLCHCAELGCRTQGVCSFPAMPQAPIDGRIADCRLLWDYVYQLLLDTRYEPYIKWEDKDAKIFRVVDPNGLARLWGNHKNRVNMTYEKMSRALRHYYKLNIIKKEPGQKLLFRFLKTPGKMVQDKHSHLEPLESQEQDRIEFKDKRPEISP
To be noted: protein: recombinant; tags: N-terminal GST; dsDNA, one strand shown. The procedure, abridged: as §1

The target in a further test is T11, ELF5 (Homo sapiens, UniProt Q9UKW6-2 1-255).
T11 sequence: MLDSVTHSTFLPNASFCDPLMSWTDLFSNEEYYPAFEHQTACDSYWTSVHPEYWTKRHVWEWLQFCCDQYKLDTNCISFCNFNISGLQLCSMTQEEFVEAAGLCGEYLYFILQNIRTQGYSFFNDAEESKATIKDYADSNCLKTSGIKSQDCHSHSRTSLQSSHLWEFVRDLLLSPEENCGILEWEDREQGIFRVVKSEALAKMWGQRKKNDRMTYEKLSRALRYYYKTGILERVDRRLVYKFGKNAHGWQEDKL
To be noted: protein: recombinant; tags: N-terminal GST; dsDNA, one strand shown. The procedure, abridged: as §1

The target in a further test is T12, ETV3 (Homo sapiens, UniProt P41162-2 1-143).
T12 sequence: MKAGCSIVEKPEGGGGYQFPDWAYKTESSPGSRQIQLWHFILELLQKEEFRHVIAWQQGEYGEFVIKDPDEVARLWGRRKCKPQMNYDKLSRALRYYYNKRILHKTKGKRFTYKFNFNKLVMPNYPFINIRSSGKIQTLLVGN
To be noted: protein: recombinant; tags: N-terminal GST; dsDNA, one strand shown. The method in brief: as §1

The next test addresses ETV6 (Homo sapiens, UniProt P41212 1-452). To be noted: protein: recombinant; tags: N-terminal GST; dsDNA, one strand shown. The method in brief:
as §1

Chain of ETV1 (P50549 whole entry): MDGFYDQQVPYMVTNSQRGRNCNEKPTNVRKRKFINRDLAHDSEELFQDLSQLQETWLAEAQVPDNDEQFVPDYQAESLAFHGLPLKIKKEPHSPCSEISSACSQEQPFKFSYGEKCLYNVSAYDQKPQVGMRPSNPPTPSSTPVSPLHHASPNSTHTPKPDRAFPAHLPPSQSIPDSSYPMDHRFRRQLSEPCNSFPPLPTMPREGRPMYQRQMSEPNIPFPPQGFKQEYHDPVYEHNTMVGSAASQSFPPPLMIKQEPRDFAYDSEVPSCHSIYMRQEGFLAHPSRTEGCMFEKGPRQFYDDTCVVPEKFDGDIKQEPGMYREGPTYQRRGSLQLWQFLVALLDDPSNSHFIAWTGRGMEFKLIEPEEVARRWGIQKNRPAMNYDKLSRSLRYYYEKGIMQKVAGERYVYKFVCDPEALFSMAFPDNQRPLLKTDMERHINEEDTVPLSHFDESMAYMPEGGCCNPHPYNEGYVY
Chain of ETV6 (P41212 whole entry): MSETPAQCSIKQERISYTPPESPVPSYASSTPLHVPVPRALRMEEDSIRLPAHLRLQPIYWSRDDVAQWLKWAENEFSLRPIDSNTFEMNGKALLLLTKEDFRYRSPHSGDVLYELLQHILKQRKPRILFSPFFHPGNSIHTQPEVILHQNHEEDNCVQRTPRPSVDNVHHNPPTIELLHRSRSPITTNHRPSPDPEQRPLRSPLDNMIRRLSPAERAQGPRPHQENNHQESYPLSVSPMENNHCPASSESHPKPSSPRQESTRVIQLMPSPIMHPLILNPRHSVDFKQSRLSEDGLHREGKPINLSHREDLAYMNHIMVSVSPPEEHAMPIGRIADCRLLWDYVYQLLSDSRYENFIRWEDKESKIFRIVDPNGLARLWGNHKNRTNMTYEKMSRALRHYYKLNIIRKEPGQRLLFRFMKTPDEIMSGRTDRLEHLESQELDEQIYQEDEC
Chain of CRX (O43186 whole entry): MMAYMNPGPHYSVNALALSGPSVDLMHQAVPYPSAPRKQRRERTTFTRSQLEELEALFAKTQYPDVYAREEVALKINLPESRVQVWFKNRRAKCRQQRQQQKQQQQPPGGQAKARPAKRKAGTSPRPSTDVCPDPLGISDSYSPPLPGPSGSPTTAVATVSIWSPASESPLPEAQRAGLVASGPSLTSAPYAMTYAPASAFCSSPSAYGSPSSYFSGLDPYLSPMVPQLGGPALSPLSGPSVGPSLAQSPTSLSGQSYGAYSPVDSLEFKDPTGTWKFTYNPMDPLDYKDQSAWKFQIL
Chain of HSF1 (Q00613 whole entry): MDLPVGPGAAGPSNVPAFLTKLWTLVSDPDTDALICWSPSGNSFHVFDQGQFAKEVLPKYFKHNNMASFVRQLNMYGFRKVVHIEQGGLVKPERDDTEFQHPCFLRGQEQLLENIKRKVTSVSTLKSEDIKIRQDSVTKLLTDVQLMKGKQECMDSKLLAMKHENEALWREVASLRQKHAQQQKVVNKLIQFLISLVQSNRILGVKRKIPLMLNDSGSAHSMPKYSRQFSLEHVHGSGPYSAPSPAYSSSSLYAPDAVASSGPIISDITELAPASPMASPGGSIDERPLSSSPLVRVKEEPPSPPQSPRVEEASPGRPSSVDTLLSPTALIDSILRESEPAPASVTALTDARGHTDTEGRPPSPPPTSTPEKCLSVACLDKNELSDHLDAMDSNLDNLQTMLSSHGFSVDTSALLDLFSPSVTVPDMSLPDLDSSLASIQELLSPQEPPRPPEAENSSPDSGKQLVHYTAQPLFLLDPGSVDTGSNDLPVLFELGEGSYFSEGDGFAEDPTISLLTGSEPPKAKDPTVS

Regarding TGGGAT, the binding signal is 1.18 fold enrichment (6-mer frequency, TF over GST control) with FEV; 1.19 fold enrichment (6-mer frequency, TF over GST control) in the test with ETV5; 1.47 fold enrichment (6-mer frequency, TF over GST control) in the test with HSF1; 1.17 fold enrichment (6-mer frequency, TF over GST control) with SPIC; 1.2 fold enrichment (6-mer frequency, TF over GST control) with ELF4; 1.39 fold enrichment (6-mer frequency, TF over GST control) with ELK4. Further, the binding signal with ETV2 is 1.14 fold enrichment (6-mer frequency, TF over GST control); with ELF3 it was 1.12 fold enrichment (6-mer frequency, TF over GST control); with CRX, 1.9 fold enrichment (6-mer frequency, TF over GST control); with ETV1, 1.25 fold enrichment (6-mer frequency, TF over GST control); in the test with ERF, 1.05 fold enrichment (6-mer frequency, TF over GST control); with ETV3L it was 1.15 fold enrichment (6-mer frequency, TF over GST control). The binding signal with ETS2 was 1.17 fold enrichment (6-mer frequency, TF over GST control); in the test with SPDEF, 1.17 fold enrichment (6-mer frequency, TF over GST control); with ETV7, 1.15 fold enrichment (6-mer frequency, TF over GST control); with ELF5, 1.2 fold enrichment (6-mer frequency, TF over GST control); with ETV3 it was 1.18 fold enrichment (6-mer frequency, TF over GST control); with ETV6, 1.23 fold enrichment (6-mer frequency, TF over GST control).
